Data: PubChem BioAssay (NCATS)
Active and inactive are the calls of the source. Entries that show only a call come without a potency. Calls follow the shape of the dose curve; as a rule, active = well fitted curve in the direction sought with a large enough effect; inconclusive = small, poorly fitted or top-dose-only effect, or another doubt; inactive = no such curve, though single readings can be large; an effect the other way counts as inactive or inconclusive.

Experiment: qHTS for inhibitors of adenylyl cyclases using a fission yeast platform: a pilot screen against the NCATS LOPAC library (AID 1347410)
Settings: S. pombe CHP2027, fbp1-GFP fluorescence, 18 h, yeast expressing mammalian AC9 and human GNAS; series mostly up to 57.5 µM
Method in brief: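 Inhibition of GNAS-stimulated AC9 activity in S. pombe was inferred from derepression of a PKA-repressed fbp1-GFP reporter, measured as cytometric fluorescence after 18 h at 30C with compounds at up to 57 µM.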
For `CCCCCCCCCCC(C)(C)C(=O)Nc1c(OC)cc(OC)cc1OC`, the outcome was “inactive”.
For `N#CC(C#N)=C(N)/C(C#N)=C/c1ccc(O)cc1`, the outcome was “inactive”.
In the case of `NC(N)=NC(N)=Nc1cccc(Cl)c1`, the outcome is reported as “inactive”.
With `N#C/C(=C\c1ccc(O)c(O)c1)C(=O)NCCc1ccccc1` the outcome was “inactive”.
In the case of `CC(C)(CO)Cc1cc(C(C)(C)C)c(O)c(C(C)(C)C)c1`, the outcome is reported as “inactive”.
In the case of `CC(N)(Cc1ccc(O)cc1)C(=O)O` (stereo unspecified), the outcome is reported as “inactive”.
In the case of `COc1cccc(OC)c1OCCNCC1CSc2ccccc2O1` (stereo unspecified), the outcome is reported as “inactive”.
In the case of `N#CC(=C(\N)Sc1ccccc1N)/C(C#N)=C(/N)Sc1ccccc1N`, the outcome is reported as “inactive”.
For `NCCCCN`, the outcome was “inactive”.
For `O=C1NC(=O)c2cc(Nc3ccccc3)c(Nc3ccccc3)cc21`, the outcome was “inactive”.
With `NC(N)=NC(N)=Nc1ccccc1` the outcome was “inactive”.
In the case of `CC(C)(C)c1ccc(/C=C/C(=O)Nc2ccc3c(c2)OCCO3)cc1`, the outcome is reported as “inactive”.
In the case of `CNCCNS(=O)(=O)c1cccc2cnccc12`, the outcome is reported as “inactive”.
With `CC(C)C[C@H](NC(=O)[C@H](O)[C@H](N)Cc1ccccc1)C(=O)O` the outcome was “inactive”.
For `O=c1[nH]c2cc(Cl)ccc2c(O)c1-c1ccc(Oc2ccccc2)cc1`, the outcome was “inactive”.
For `CCCCCCCCCCCCCCC[C@H](O)[C@H](N)CO`, the outcome was “inactive”.
For `Clc1nccc2c1ccc1ccccc12`, the outcome was “inactive”.
For `C=CCN1CCc2c(cc(O)c(O)c2Br)[C@@H](c2ccccc2)C1`, the outcome was “inactive”.
In the case of `COc1cc(N)c(Cl)cc1C(=O)OCCN1CCCCC1`, the outcome is reported as “inactive”.
With `CCCC[C@@]1(C2CCCC2)Cc2cc(OCC(=O)O)c(Cl)c(Cl)c2C1=O` the outcome was “inactive”.
For `NCCNS(=O)(=O)c1cccc2c(Cl)cccc12`, the outcome was “inactive”.
In the case of `O=C(O)c1cc(=O)cc(C(=O)O)[nH]1`, the outcome is reported as “inactive”.
For `NC1(C(=O)O)CCc2cc(C(=O)O)ccc21` (stereo unspecified), the outcome was “inactive”.
In the case of `NCCCCN=C(N)N`, the outcome is reported as “inactive”.
With `COc1ccc(CCN(C)CCc2ccc(OC)c(OC)c2)cc1OC` the outcome was “inactive”.
In the case of `CCC1(O)CC2CN(CCc3c([nH]c4ccccc34)[C@@](C(=O)OC)(c3cc4c(cc3OC)N(C=O)C3[C@]45CCN4CC=C[C@@](CC)([C@@H](OC(C)=O)[C@]3(O)C(=O)OC)[C@H]45)C2)C1` (stereo partly specified), the outcome is reported as “inactive”.
With `C=CCNc1ncnc2ccc(Br)cc12` the outcome was “inactive”.
For `CCCn1c(=O)c2[nH]c(C3CCCC3)nc2n(CCC)c1=O`, the outcome was “inactive”.
With `CC[C@H](NC(=O)c1c(C)c(-c2ccccc2)nc2ccccc12)c1ccccc1` the outcome was “inactive”.
For `Cc1ccccc1/C=C/C1=NCCN1`, the outcome was “inactive”.
With `Nc1nc2ccc(Cl)cc2c2nc(-c3ccco3)nn12` the outcome was “inactive”.
In the case of `CO/N=C(\C(=O)N[C@@H]1C(=O)N2C(C(=O)O)=C(CSc3nc(=O)c(O)nn3C)CSC12)c1csc(N)n1` (stereo partly specified), the outcome is reported as “inactive”.
In the case of `O=c1[nH]c2ccccc2c2ccccc12`, the outcome is reported as “inactive”.

Experiment: Validation qHTS assay for inhibitors of Activation Induced Cytidine Deaminase (AID): UDG Counterscreen signal (AID 1347427)
Settings: biochemical UDG counterscreen, fluorescence signal; series mostly up to 115 µM
Method in brief: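 Fluorescence at 560 nm excitation, 665 nm emission reports UDG signal after 250 mM NaOH (2x) addition and 30 min. Enzymes (AID 1 uM, UDG 2 U/mL, at 4/3x) preincubated 10 min with compound, then 4 h with 4x 250 nM DJC20/DJC23 substrate at room temperature.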
For `CCCCCCCCCCC(C)(C)C(=O)Nc1c(OC)cc(OC)cc1OC`, the Potency was “inactive”.
In the case of `N#CC(C#N)=C(N)/C(C#N)=C/c1ccc(O)cc1`, the Potency is reported as “inactive”.
In the case of `CCCCCCCCCCCCCCCCCCOC[C@H](COP(=O)([O-])OCC[N+](C)(C)C)OC`, the Potency is reported as “inactive”.
With `NC(N)=NC(N)=Nc1cccc(Cl)c1` the Potency was “inactive”.
In the case of `N#C/C(=C\c1ccc(O)c(O)c1)C(=O)NCCc1ccccc1`, the Potency is reported as “inactive”.
With `CC(C)(CO)Cc1cc(C(C)(C)C)c(O)c(C(C)(C)C)c1` the Potency was “inactive”.
In the case of `CC(N)(Cc1ccc(O)cc1)C(=O)O` (stereo unspecified), the Potency is reported as “inactive”.
For `COc1cccc(OC)c1OCCNCC1CSc2ccccc2O1` (stereo unspecified), the Potency was “inactive”.
With `N#CC(=C(\N)Sc1ccccc1N)/C(C#N)=C(/N)Sc1ccccc1N` the Potency was “inactive”.
With `NCCCCN` the Potency was “inactive”.
With `O=C1NC(=O)c2cc(Nc3ccccc3)c(Nc3ccccc3)cc21` the Potency was “inactive”.
For `NC(N)=NC(N)=Nc1ccccc1`, the Potency was “inactive”.
For `CC(C)(C)c1ccc(/C=C/C(=O)Nc2ccc3c(c2)OCCO3)cc1`, the Potency was “inactive”.
In the case of `CNCCNS(=O)(=O)c1cccc2cnccc12`, the Potency is reported as “inactive”.
For `CC(C)C[C@H](NC(=O)[C@H](O)[C@H](N)Cc1ccccc1)C(=O)O`, the Potency was “inactive”.
In the case of `O=c1[nH]c2cc(Cl)ccc2c(O)c1-c1ccc(Oc2ccccc2)cc1`, the Potency is reported as “inactive”.
For `CCCCCCCCCCCCCCC[C@H](O)[C@H](N)CO`, the Potency was “inactive”.
For `Clc1nccc2c1ccc1ccccc12`, the Potency was “inactive”.
For `C=CCN1CCc2c(cc(O)c(O)c2Br)[C@@H](c2ccccc2)C1`, the Potency was “inactive”.
For `COc1cc(N)c(Cl)cc1C(=O)OCCN1CCCCC1`, the Potency was “inactive”.
In the case of `O=C(O)/C=C/c1cnc[nH]1`, the Potency is reported as “inactive”.
With `CCCC[C@@]1(C2CCCC2)Cc2cc(OCC(=O)O)c(Cl)c(Cl)c2C1=O` the Potency was “inactive”.
With `NCCNS(=O)(=O)c1cccc2c(Cl)cccc12` the Potency was “inactive”.
With `CN(C)S(=O)(=O)c1ccc2c(c1)/C(=C/c1cc3c([nH]1)CCCC3)C(=O)N2` the Potency was “inactive”.
For `O=C(O)c1cc(=O)cc(C(=O)O)[nH]1`, the Potency was “inactive”.
For `NC1(C(=O)O)CCc2cc(C(=O)O)ccc21` (stereo unspecified), the Potency was “inactive”.
With `NCCCCN=C(N)N` the Potency was “inactive”.
For `COc1ccc(CCN(C)CCc2ccc(OC)c(OC)c2)cc1OC`, the Potency was “inactive”.
With `CCC1(O)CC2CN(CCc3c([nH]c4ccccc34)[C@@](C(=O)OC)(c3cc4c(cc3OC)N(C=O)C3[C@]45CCN4CC=C[C@@](CC)([C@@H](OC(C)=O)[C@]3(O)C(=O)OC)[C@H]45)C2)C1` (stereo partly specified) the Potency was “inactive”.
With `C=CCNc1ncnc2ccc(Br)cc12` the Potency was “inactive”.
In the case of `CCCn1c(=O)c2[nH]c(C3CCCC3)nc2n(CCC)c1=O`, the Potency is reported as “inactive”.
With `S=C(S)N1CCCC1` the Potency was “inactive”.
In the case of `CC[C@H](NC(=O)c1c(C)c(-c2ccccc2)nc2ccccc12)c1ccccc1`, the Potency is reported as “inactive”.
With `Cc1ccccc1/C=C/C1=NCCN1` the Potency was “inactive”.
With `Nc1nc2ccc(Cl)cc2c2nc(-c3ccco3)nn12` the Potency was “inactive”.
In the case of `CO/N=C(\C(=O)N[C@@H]1C(=O)N2C(C(=O)O)=C(CSc3nc(=O)c(O)nn3C)CSC12)c1csc(N)n1` (stereo partly specified), the Potency is reported as “inactive”.
In the case of `CCC1(O)CC2CN(CCc3c([nH]c4ccccc34)[C@@](C(=O)OC)(c3cc4c(cc3OC)N(C)C3[C@]45CCN4CC=C[C@@](CC)([C@@H](OC(C)=O)[C@]3(O)C(=O)OC)[C@H]45)C2)C1` (stereo partly specified), the Potency is reported as “inactive”.
In the case of `O=c1[nH]c2ccccc2c2ccccc12`, the Potency is reported as “inactive”.
